Test [1] has as its system Zika virus NS2B-NS3 protease (unlinked complex). Put plainly: Primary screen GU Rhodamine qHTS for Zika virus inhibitors: Unlinked NS2B-NS3 protease assay (AID 1347159). Also: nearly all actives have a fitted effect of over 60% in size. Also: potency is read from the fitted curve at half-maximal effect. The gist of the method: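 Buffer 10 mM Tris-HCl pH 8.0, 0.01% Tween 20. Unlinked protease 25 nM; compound preincubation 15 min, RT, protected from light. Substrate Rhod110, 1.5 microM; ~15% conversion in 15 min.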

The test system of test [2] is Zika virus NS2B-NS3 protease (linked construct). As to the kind of experiment: Primary screen NINDS Rhodamine qHTS for Zika virus inhibitors (AID 1347160). Also: nearly all actives have a fitted effect of over 55% in size. The gist of the method: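 Aprotinin served as in-plate control. Conditions: 25 nM linked NS2B-NS3, pH 8.0 Tris buffer, titrated compounds, 15 min preincubation and 15 min reaction with 1.5 microM Rhod110 substrate at room temperature.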
In general terms: Quantitative high-throughput screening tests each substance at several concentrations.

Test [3] deals with Calcium and integrin-binding protein 1 (Homo sapiens) (UniProt Q99828). As to the kind of experiment: Primary qHTS for Identification of Calcium Integrin Binding Protein 1 (CIB1) Competitor (AID 1508620).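 Also: GST tagged CIB1 binding a fluorescein labelled alphaIIb integrin peptide tracer; top concentration of the series differs between compounds; % is scaled to controls: 0 for no effect and ±100 for the full control effect.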 The gist of the method: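 Fluorescence polarization competition: CIB1-GST (1 uM final) preincubated with compound 15 min at room temperature, then FITC-labeled alphaIIb peptide (100 nM final) added for another 15 min. Polarization read at Ex 480/Em 540.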
Chain of Calcium and integrin-binding protein 1 (Homo sapiens) (Q99828 whole entry, looked up): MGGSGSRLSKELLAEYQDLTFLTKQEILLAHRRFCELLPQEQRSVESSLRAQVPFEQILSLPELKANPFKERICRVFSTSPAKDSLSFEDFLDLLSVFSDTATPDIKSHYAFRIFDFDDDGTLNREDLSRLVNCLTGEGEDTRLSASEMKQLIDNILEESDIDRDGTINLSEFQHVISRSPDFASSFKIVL

Test [4] deals with Glutathione peroxidase 1 (Homo sapiens) (UniProt P07203). As to the kind of experiment: Primary qHTS Assay for Inhibitors of Recombinant Selenoprotein Glutathione Peroxidase 1 (GPX1) (AID 1845191). Also: nearly all actives have a fitted effect of over 65% in size. As to activity, negative = inhibition: % is scaled to controls: 0 for no effect and ±100 for the full control effect. The gist of the method: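 GPX1 10 nM, GR 100 nM, GSH 1 mM, NADPH 0.5 mM, CHP 0.5 mM (final). 30-min cpd preincubation, RT. Ex340/Em450 read t=0, t=15 min.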
Chain of Glutathione peroxidase 1 (Homo sapiens) (P07203 whole entry, looked up): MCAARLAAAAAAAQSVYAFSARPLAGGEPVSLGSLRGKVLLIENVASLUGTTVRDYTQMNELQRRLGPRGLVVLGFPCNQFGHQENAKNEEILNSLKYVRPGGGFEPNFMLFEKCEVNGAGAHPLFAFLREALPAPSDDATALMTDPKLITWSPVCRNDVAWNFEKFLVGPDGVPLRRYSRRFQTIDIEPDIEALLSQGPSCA
Test [5] deals with Phospholipid hydroperoxide glutathione peroxidase GPX4 (Homo sapiens) (UniProt P36969). As to the kind of experiment: Primary qHTS Assay for Inhibitors of Recombinant Selenoprotein Glutathione Peroxidase 4 (GPX4) (AID 1845192). Also: % is scaled to controls: 0 for no effect and ±100 for the full control effect; nearly all actives have a fitted effect of over 65% in size. The gist of the method:
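qHTS, GR-coupled: GPX4 200 nM + cpd 30 min RT → GSH 1 mM, NADPH 0.5 mM, GR 100 nM → CHP 0.5 mM start; fluor 340/450 at t0 and t15 min; no-enzyme wells as control.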

A short description of test [6]: Primary fluorescence-based thiol-reactive (MSTI) qHTS assay for identification of artifact compounds. (AID 1845221). Also: nearly all actives have a fitted effect of over 65% in size. Also: potency is read from the fitted curve at half-maximal effect.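 As to activity change, negative = thiol reactive: thiol-reactive compounds lower the probe fluorescence signal.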 The gist of the method:
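One-hour, room-temperature, dark incubation of compound with 4 uM MSTI in PBS (pH 7.4, 2% DMSO) precedes a fluorescence read at 525 nm excitation, 598 nm emission; Hill-equation fitting yields concentration-response values.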

Test [7] concerns Nanoluciferase (engineered Oplophorus gracilirostris luciferase). Put plainly: Primary Nanoluciferase (NLuc) qHTS assay for identification of artifact compounds. (AID 1845222).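 Also: NLuc secreted into diluted conditioned medium of S16 cells.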 In short, it runs like this: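 Using secreted nanoluciferase in S16 culture medium (0.22 um filtered, 1:55 dilution), compounds were preincubated 15 min at RT. Signal was generated with Nano-Glo reagent (1:100) over 5 min.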

A further test concerns CRL-7250. Put plainly: Cytotoxic Profiling of Annotated Libraries Using Quantitative High-Throughput Screening (AID 1296008). Also: nearly all actives have a fitted effect of over 60% in size. Also: potency is read from the fitted curve at half-maximal effect. As to max response: % is scaled to controls: 0 for no effect and ±100 for the full control effect. As to conditions: Five cell lines viability, CellTiter-Glo ATP luminescence, 48-72 h; max response: hits give low values. In short, it runs like this: (§1)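 Compounds were pin-transferred onto cells and incubated 48 or 72 hr at 37 degree Celsius, 95% humidity. CellTiter-Glo was added, plates sat 10 min at room temperature, then ATP-coupled luminescence was imaged as the viability read-out.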

In the next test the test system is NIH3T3. The test is described as above. The following applies: Five cell lines viability, CellTiter-Glo ATP luminescence, 48-72 h; max response: hits give low values. In short, it runs like this:
as §1
In general terms: Cellular ATP, detected with luciferase, serves as a proxy for viable cell number.

The next test relates to C33A. As to the kind of experiment: Primary qHTS to identify gynecologic anti-cancer compounds using libraries of approved drugs and bioactive compounds (AID 1345084). Also: nearly all actives have a fitted effect of over 55% in size. Also: potency is read from the fitted curve at half-maximal effect. As to activity change, negative = cytotoxicity: % is scaled to controls: 0 for no effect and ±100 for the full control effect. The following applies: Gynecologic cancer cell panel viability, ATPlite luminescence, 48 h; series mostly up to 57.5 µM. The gist of the method: (§2)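 In this quantitative HTS, cell killing is estimated from loss of ATP-dependent luciferase light. Cells see five compound concentrations over a 48 h exposure.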

Another test concerns CAOV3. The test is described as above. As to conditions: Gynecologic cancer cell panel viability, ATPlite luminescence, 48 h; series mostly up to 57.5 µM. In short, it runs like this: as §2
The next test deals with CASKI. The test is described as above. The following applies: Gynecologic cancer cell panel viability, ATPlite luminescence, 48 h; series mostly up to 57.5 µM. In short, it runs like this: as §2
For the next test, the system named is Es-2. The description is as above. As to conditions: Gynecologic cancer cell panel viability, ATPlite luminescence, 48 h; series mostly up to 57.5 µM. In short, it runs like this:
as §2

In a further test the test system is Hek293T. The test is described as above. As to conditions: Gynecologic cancer cell panel viability, ATPlite luminescence, 48 h, control line for the selectivity index; series mostly up to 57.5 µM. In short, it runs like this: as §2
Another test relates to JEG-3. The test is described as above. The following applies: Gynecologic cancer cell panel viability, ATPlite luminescence, 48 h; series mostly up to 57.5 µM. In short, it runs like this:
as §2

Another test deals with OV90. The description is as above. The following applies: Gynecologic cancer cell panel viability, ATPlite luminescence, 48 h; series mostly up to 57.5 µM. The gist of the method:
as §2

The next test concerns PA-1. The test is described as above. The following applies: Gynecologic cancer cell panel viability, ATPlite luminescence, 48 h; series mostly up to 57.5 µM. The gist of the method:
as §2

In another test the test system is Tov-21-G. The test is described as above. As to conditions: Gynecologic cancer cell panel viability, ATPlite luminescence, 48 h; series mostly up to 57.5 µM. In short, it runs like this: as §2
For the next test, the system named is Tov112D. Described as above. As to conditions: Gynecologic cancer cell panel viability, ATPlite luminescence, 48 h; series mostly up to 57.5 µM. The gist of the method:
as §2

Test [8] has as its target Luciferin 4-monooxygenase (Photinus pyralis) (UniProt P08659). As to the kind of experiment: Primary firefly luciferase (FLuc) qHTS assay for identification of artifact compounds. (AID 1845220). Also: nearly all actives have a fitted effect of over 60% in size. The following applies: outcome: dose series up to 54.1 µM unless noted. In short, it runs like this:
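In this counter-screen for luciferase artifacts, test compounds met substrate (10 uM each luciferin and ATP) before 10 nM enzyme started the reaction. Light output was measured 5 min later.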

A number with no mark means an inactive call. Records with an inconclusive call do not appear. Calls of active or inactive are those of the source. Calls follow the shape of the dose curve; as a rule, active = well fitted curve in the direction sought with a large enough effect; inconclusive = small, poorly fitted or top-dose-only effect, or another doubt; inactive = no such curve, though single readings can be large; an effect the other way counts as inactive or inconclusive.

Chain of Phospholipid hydroperoxide glutathione peroxidase GPX4 (Homo sapiens) (P36969 whole entry, looked up): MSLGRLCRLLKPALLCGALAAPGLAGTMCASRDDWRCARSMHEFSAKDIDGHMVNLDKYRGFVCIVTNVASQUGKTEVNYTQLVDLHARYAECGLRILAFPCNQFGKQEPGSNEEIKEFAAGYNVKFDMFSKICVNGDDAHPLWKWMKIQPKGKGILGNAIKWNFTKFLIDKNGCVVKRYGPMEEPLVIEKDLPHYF

As to `CN1C(=O)N(c2ccc(C#N)c(C(F)(F)F)c2)C(=O)[C@@]1(CO)c1ccccc1`, the Potency entry in [1], in [2], in test [3], in [4], in [5] and in test [6] was “inactive” in each case. Further, the Potency result (in test [7]; in the test on C33A; in the test on CAOV3; with CASKI; with Es-2; with Hek293T) was “inactive” throughout. Further, the Potency entry with JEG-3, in the test with OV90, in the test on PA-1, in the test with Tov-21-G and with Tov112D was “inactive” in each case. Also, the molecule was classed as inactive in the test on CRL-7250. In addition, the max response in the test with NIH3T3 is 4.41%.
As to `O=C(N1CCCCC1Cc1ccccc1)n1cc(-c2ccc(-c3ccccc3)cc2)nn1` (centres undefined), the Potency entry in [1], in test [2], in test [3], in test [4], in [5] and in [6] was “inactive” each time. The Potency entry (in test [7]; in the test with C33A; in the test on CAOV3; in the test on CASKI; with Es-2; with Hek293T) was “inactive” each time. Moreover, the Potency result with JEG-3, with OV90, in the test with PA-1, in the test on Tov-21-G and in the test on Tov112D was “inactive” throughout. Further, the call (in test [8]; in the test on NIH3T3) was inactive. For the same molecule, the max response with CRL-7250 was 2.49%.
In the case of `C/C=C(\C)C(=O)OC1CC2C(CC=C3CC(OC4CC(OC)C(OC5CC(OC)C(OC6CC(OC)C(OC7CC(OC)C(O)C(C)O7)C(C)O6)C(C)O5)C(C)O4)CCC32C)C2(O)CCC(C(C)=O)C12C` (centres undefined), the Potency entry in test [1], in [2], in [3], in [4] and in test [5] was “inactive” throughout. The activity change, negative = thiol reactive in test [6] was 0.247% [at 11.5 µM]. In addition, the activity, negative = inhibition in [7] is 1.71% [at 11.6 µM]. The max response in the test on CRL-7250 is -2.08%. Besides, the outcome in the test on NIH3T3 was inactive. The activity change, negative = cytotoxicity in the test on C33A is -3.2% [at 11.6 µM]; with CAOV3, 3.23% [at 11.6 µM]; in the test on CASKI it was -11.1% [at 11.6 µM]; in the test with Es-2, -0.231% [at 11.6 µM]; in the test on Hek293T, -2.97% [at 11.6 µM]; in the test on JEG-3 it was -3.8% [at 11.6 µM]. The activity change, negative = cytotoxicity in the test with OV90 is -21.5% [at 11.6 µM]; in the test with PA-1 it was -6.71% [at 11.6 µM]; with Tov-21-G, 1.18% [at 11.6 µM]; in the test with Tov112D it was -0.393% [at 11.6 µM].
For `CN1C(=O)[C@@H](Cc2c[nH]c3ccccc23)N=C(c2ccccc2F)c2ccccc21`, the Potency entry in test [1], in test [2], in test [3], in test [4], in test [5] and in test [6] was “inactive” in each case. Also, the Potency result (in [7]; in the test with C33A; in the test on CAOV3; in the test with CASKI; in the test on Es-2; with Hek293T) was “inactive” each time. Further, the Potency entry with JEG-3, in the test on OV90, with PA-1, with Tov-21-G and in the test with Tov112D was “inactive” each time. Moreover, the molecule was classed as inactive (in test [8]; with CRL-7250). Also, in the test with NIH3T3, the max response was -3.73%.
As for `Cc1c(N[C@@H](c2nnc(-c3ccc(C#N)cc3)o2)[C@H](C)O)ccc(C#N)c1Cl`, the Potency result (in test [2]; in [4]; in test [5]; in test [6]; in test [7]; in the test with C33A) was “inactive” in each case. Moreover, the Potency result in the test with CAOV3, with CASKI, with Es-2, with Hek293T, with JEG-3 and in the test on OV90 was “inactive” in each case. In addition, the Potency entry with PA-1, in the test with Tov-21-G and with Tov112D was “inactive” each time. In addition, the molecule was classed as inactive (in [8]; with CRL-7250). For the same molecule, the max response in the test on NIH3T3 is 4.88%.
As to `C[C@]12CC[C@H](O)C[C@@]1(O)CC[C@@H]1[C@@H]2CC[C@]2(C)[C@@H](c3ccc(=O)oc3)CC[C@]12O`, the Potency entry (in [1]; in [2]; in test [6]; in test [7]; in the test with C33A; in the test with CAOV3) was “inactive” each time. Also, the Potency entry in the test on CASKI, with Es-2, in the test with Hek293T, with JEG-3, with OV90 and in the test on PA-1 was “inactive” each time. The Potency result in the test with Tov-21-G and with Tov112D was “inactive” throughout. Besides, the Potency in the test with CRL-7250 is 5.2 nM (active). For the same molecule, the max response in the test with NIH3T3 was -7.45%.
Turning to `CCN1C[C@]2(COC)CC[C@H](O)[C@@]34C5C[C@@H]6[C@@H](OC)C[C@@](OC(C)=O)(C5[C@@H]6OC(C)=O)[C@H]([C@H](OC)C23)[C@@H]14` (some centres undefined), the Potency entry in [1], in test [2], in [3], in test [4], in test [5] and in [6] was “inactive” in each case. For the same molecule, the Potency entry (in test [7]; in the test with C33A; with CAOV3; in the test on CASKI; with Es-2; in the test on Hek293T) was “inactive” throughout. In addition, the Potency entry in the test with JEG-3, with OV90, in the test on PA-1, in the test with Tov-21-G and with Tov112D was “inactive” throughout. Moreover, the molecule was classed as inactive in test [8]. The max response in the test on CRL-7250 was 0.922%; in the test with NIH3T3, 2.14%.
Turning to `CCCCCCC1C(=O)O[C@H](C)[C@H](NC(=O)c2cccc(NC=O)c2O)C(=O)O[C@@H](C)[C@@H]1OC(=O)CC(C)C` (some centres undefined), the Potency is 6310 nM (active) in test [1]; 1890 nM (active) in test [6]; 580 nM (active) with CRL-7250; 3160 nM (active) in the test on CAOV3; 1000 nM (active) in the test with CASKI; 355 nM (active) in the test with Es-2. In the test on OV90, the Potency was 355 nM (active). Moreover, the Potency result (in [3]; in test [5]; in test [7]; in the test with JEG-3; in the test with Tov112D) was “inactive” throughout.
As to `Cc1ccc2c(c1)[C@H]1CN(C)CC[C@H]1N2C(=O)CSc1nnnn1-c1ccc(Cl)cc1`, the Potency entry in test [1], in test [2], in test [3], in [4], in [5] and in test [6] was “inactive” throughout. Moreover, the Potency entry (in test [7]; in the test on C33A; with CAOV3; in the test with CASKI; in the test with Es-2; in the test on Hek293T) was “inactive” throughout. For the same molecule, the Potency entry in the test on JEG-3, in the test on OV90, with PA-1, with Tov-21-G and in the test on Tov112D was “inactive” each time. The result (in test [8]; with NIH3T3) was inactive. Also, the max response in the test with CRL-7250 was 0.988%.
